From PubChem
NR3A LBD binder: NR3A (human) ligand-binding domain modulation | hit rate 2.5% among 340,000 | NR3A LBD differential scanning fluorimetry, Tm shift; 0% = protein alone, 100% = glycine-bound protein | Tm shift relative to glycine control, % at 25 µM;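 active means melting temperature shift of at least 10% of the positive control shift, at one fixed dose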
UBC13 polyUb: blocks human UBC13 polyubiquitin chain formation; P61088; TR-FRET; inhibition, % at 20 µM; hit rate 0.47% among 330,000; AID 485273; in the data active means inhibition above about 45%, passing the limit was not always enough
Target sequence (P61088 whole entry, looked up): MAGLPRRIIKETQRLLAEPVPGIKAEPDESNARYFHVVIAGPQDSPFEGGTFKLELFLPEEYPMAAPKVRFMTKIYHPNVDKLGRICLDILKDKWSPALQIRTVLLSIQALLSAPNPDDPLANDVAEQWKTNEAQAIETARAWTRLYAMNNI
sPLA2-III inh: Blocks human group III sPLA2 activity | Q9NZ20 | QFRET BODIPY PC-A2 liposome hydrolysis, fluorescence | inhibition, % at 12.2 µM | hit rate 0.56% among 370,000;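 active means inhibition above mean plus 3 SD of compounds lying within the high and low control bounds, cut at about 19% in these data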;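 further: 0% = median of test compound wells and 100% = no enzyme DMSO wells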
Target sequence (Q9NZ20 whole entry, looked up): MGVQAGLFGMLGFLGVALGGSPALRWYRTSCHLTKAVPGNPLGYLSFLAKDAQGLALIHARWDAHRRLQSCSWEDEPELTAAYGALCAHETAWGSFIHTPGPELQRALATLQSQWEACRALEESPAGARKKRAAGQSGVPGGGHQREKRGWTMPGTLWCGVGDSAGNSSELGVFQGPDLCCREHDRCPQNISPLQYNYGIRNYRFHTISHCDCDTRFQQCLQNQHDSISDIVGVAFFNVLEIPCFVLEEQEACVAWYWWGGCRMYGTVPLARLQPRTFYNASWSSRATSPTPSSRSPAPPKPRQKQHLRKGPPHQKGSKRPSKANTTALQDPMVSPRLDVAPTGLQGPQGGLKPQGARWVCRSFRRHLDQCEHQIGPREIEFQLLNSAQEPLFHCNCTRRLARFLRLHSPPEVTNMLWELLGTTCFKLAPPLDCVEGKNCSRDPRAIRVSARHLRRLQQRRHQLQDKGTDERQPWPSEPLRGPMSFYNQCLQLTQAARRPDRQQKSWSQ
UBC9 SUMO inh: SUMOylation inhibition | hit rate 0.36% among 290,000 | inhibition, % at 35 µM | HTRF SUMOylation assay, SAE1/SAE2 + UBC9, in vitro | P63279; in the data active means inhibition above about 50%, passing the limit was not always enough
hGIII sPLA2 conf: human GIII-sPLA2 inhibition, confirmation; shares compounds with sPLA2-III inh; recombinant hGIII-sPLA2, BODIPY PC-A2 QFRET fluorescence; inhibition, % at 12.2 µM; hit rate 34% among 2,000;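 active means mean inhibition across triplicates above the hit cutoff set in the earlier primary screen, cut at about 19% in these data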;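 further: 0% = enzyme with DMSO and 100% = DMSO wells lacking enzyme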
535nm interf: 535nm fluorescence interference, HGIII-sPLA2 counter-screen | inhibition, % at 12.2 µM | hit rate 8.5% among 2,000 | shares compounds with sPLA2-III inh | BODIPY FL product fluorescence interference, QFRET;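 active means average inhibition above the solvent-only control mean plus 3 SD, cut at about 6% in these data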;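 further: 0% = DMSO with substrate plus product and 100% = DMSO with substrate alone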
BODIPY interf DR: 535nm optical interference dose response, HGIII-sPLA2 counter-screen; shares compounds with sPLA2-III inh; BODIPY FL product fluorescence interference, cell-free; IC50, µM; 240 tested, under 10 active; AID 743455;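 active means IC50 at or below 10 µM; inactive means IC50 above 10 µM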
* = called active by the depositor. Shown are actives, neighbours in structure and some others; about 3.3% of the full set was active somewhere.

Results for CCCNC(=S)N1CCC(C(=O)c2ccc(OC)cc2)CC1 ?
NR3A LBD binder: -2; UBC13 polyUb: -3; sPLA2-III inh: 21*; UBC9 SUMO inh: 2; hGIII sPLA2 conf: 14; 535nm interf: -7

Results for CC(C)N1CCC(N2CCN(C/C=C/c3ccc(F)cc3)CC2CCO)CC1 (stereo not given) ?
NR3A LBD binder: 1; UBC13 polyUb: 2; sPLA2-III inh: 20*; UBC9 SUMO inh: 10; hGIII sPLA2 conf: 1; 535nm interf: -9

Results for CCNC(=S)Nc1cc(C)ccn1 ?
NR3A LBD binder: -10; UBC13 polyUb: 3; sPLA2-III inh: 11; UBC9 SUMO inh: -11

How did NC(=O)C1CC(=O)N(c2ccc(OCc3ccc(Cl)cc3)cc2)C1 (stereo not given) do in these assays?
NR3A LBD binder: -1; UBC13 polyUb: inconclusive; sPLA2-III inh: 20*; UBC9 SUMO inh: 12; hGIII sPLA2 conf: 12; 535nm interf: -8

What do the screens show for `C=CCNC(=S)NNC(=O)CSc1nc2ccccc2s1`?
NR3A LBD binder: 2; UBC13 polyUb: -1; sPLA2-III inh: 30*; UBC9 SUMO inh: -10; hGIII sPLA2 conf: 20*; 535nm interf: 0

Results for CCOC(=O)Cc1nc(N2CCN(CCO)CC2)c2c(C)c(C(=O)OCC)sc2n1 ?
sPLA2-III inh: 3

What do the screens show for `Oc1ccc(/C=C/c2ccccc2F)c2cccnc12`?
sPLA2-III inh: 28*; hGIII sPLA2 conf: 6; 535nm interf: 9.6*

How did O=C(N1CCOCC1)C12CC3CC(C1)CC(C(=O)N1CCOCC1)(C3)C2 do in these assays?
NR3A LBD binder: 1; UBC13 polyUb: -7; sPLA2-III inh: 5; UBC9 SUMO inh: 7

Results for CCCCn1c(/C=C/c2ccco2)nc2ccccc21 ?
NR3A LBD binder: -3; UBC13 polyUb: -2; sPLA2-III inh: -3; UBC9 SUMO inh: 8

Results for O=C(NC(=S)Nc1ccccc1N1CCCC1)c1ccc([N+](=O)[O-])cc1 ?
NR3A LBD binder: -9; UBC13 polyUb: -12; sPLA2-III inh: 31*; UBC9 SUMO inh: -14; hGIII sPLA2 conf: 34*; 535nm interf: 4; BODIPY interf DR: >122

Results for CCCn1c2ccccc2c2cnn(CC(=O)NC3CCCC(C)C3C)c(=O)c21 (stereo not given) ?
NR3A LBD binder: 2; UBC13 polyUb: 4; sPLA2-III inh: -1

How did CC(=O)C1=C(C)NC(SCC(N)=O)=C(C#N)C1c1sccc1C (stereo not given) do in these assays?
NR3A LBD binder: -1; UBC13 polyUb: 6; sPLA2-III inh: 23*; UBC9 SUMO inh: 22; hGIII sPLA2 conf: 7; 535nm interf: -5

How did O=[N+]([O-])c1ccccc1CNC(Cc1ccccc1)c1ccccc1 (stereo not given) do in these assays?
NR3A LBD binder: 0; UBC13 polyUb: -8; sPLA2-III inh: 24*; UBC9 SUMO inh: 7; hGIII sPLA2 conf: 2; 535nm interf: -11

Results for O=C(Nc1ccc(F)cc1)OCc1cn(Cc2ccc(C(F)(F)F)cc2)nn1 ?
sPLA2-III inh: -9

What do the screens show for `Cc1c(Cl)c(C(=O)NNC(=S)NCc2ccco2)nn1C`?
NR3A LBD binder: -1; UBC13 polyUb: -6; sPLA2-III inh: 35*; UBC9 SUMO inh: 11; hGIII sPLA2 conf: 41*; 535nm interf: -2; BODIPY interf DR: >122

How did O=C1CCc2cc(S(=O)(=O)N3CCN(Cc4cccc5c4OCO5)CC3)ccc2N1 do in these assays?
sPLA2-III inh: 9

How did Cc1ccc2c(c1)c1c3n2CCN(CC#N)C3CCC1 (stereo not given) do in these assays?
NR3A LBD binder: 2; UBC13 polyUb: 3; sPLA2-III inh: 22*; UBC9 SUMO inh: 3; hGIII sPLA2 conf: 11; 535nm interf: -5

Results for CCOC(=O)C1(Cc2ccccc2)CCN(Cc2ccnc3ccccc23)CC1 ?
sPLA2-III inh: 2

What do the screens show for `CC(=O)OCCNc1cc(SCc2ccco2)c2nonc2c1[N+](=O)[O-]`?
NR3A LBD binder: 0; UBC9 SUMO inh: 93

What do the screens show for `COc1ccc(CCNS(=O)(=O)c2c(C)n[nH]c2C)cc1`?
sPLA2-III inh: 2

How did Cc1ccccc1OCC(=O)NNC(=S)NC(=O)c1ccccc1[N+](=O)[O-] do in these assays?
NR3A LBD binder: -1; UBC13 polyUb: 5; sPLA2-III inh: 23*; UBC9 SUMO inh: -26; hGIII sPLA2 conf: 28*; 535nm interf: -4; BODIPY interf DR: >122

Results for Nc1ccc2cc3ccc(N)cc3nc2c1 ?
sPLA2-III inh: -305

How did Clc1ccc2c(N/N=C/c3cccnc3)ccnc2c1 do in these assays?
NR3A LBD binder: -5; UBC13 polyUb: 1; sPLA2-III inh: -13; UBC9 SUMO inh: 3

How did COc1cnc(-c2ccccn2)nc1Oc1cccc(C(F)(F)F)c1 do in these assays?
UBC13 polyUb: -8; sPLA2-III inh: 21*; UBC9 SUMO inh: -4; hGIII sPLA2 conf: 8; 535nm interf: -16

What do the screens show for `Cc1ncc(CO)c(/C=N/NC(=S)Nc2ccc(F)cc2)c1O`?
NR3A LBD binder: -3; UBC13 polyUb: 43; sPLA2-III inh: 20*; UBC9 SUMO inh: 1; hGIII sPLA2 conf: 20*; 535nm interf: -5

How did O=C(NC(=S)Nc1ccc(CN2CCOCC2)cc1)c1cccc([N+](=O)[O-])c1 do in these assays?
NR3A LBD binder: 0; UBC13 polyUb: 15; sPLA2-III inh: 19*; UBC9 SUMO inh: 5; hGIII sPLA2 conf: 3; 535nm interf: -6

How did O=C(CSc1nnc(-c2cccnc2)n1-c1ccc(Cl)cc1)Nc1ccc(S(=O)(=O)Nc2nccs2)cc1 do in these assays?
sPLA2-III inh: -46

Results for Cc1cccnc1NC(=S)Nc1ccc(F)cc1F ?
NR3A LBD binder: -2; UBC13 polyUb: 6; sPLA2-III inh: 20*; UBC9 SUMO inh: 11; hGIII sPLA2 conf: 21*; 535nm interf: -4

Results for O=C(COC(=O)c1ccccc1)NCc1ccco1 ?
NR3A LBD binder: 1; UBC13 polyUb: 3; sPLA2-III inh: -4; UBC9 SUMO inh: 16

How did CCc1cc2c(=O)[nH]c(COC)nc2s1 do in these assays?
NR3A LBD binder: -2; UBC13 polyUb: -12; sPLA2-III inh: 19*; UBC9 SUMO inh: 14; hGIII sPLA2 conf: 2; 535nm interf: -5
